Reference: PubChem BioAssay (NCATS)
Records with an inconclusive call do not appear. Unmarked numbers belong to inactive results. Activity calls are given as the source filed them. Calls come from the whole dose curve; as a rule, active = well fitted cell-killing curve with a large enough effect; inconclusive = small, poorly fitted or top-dose-only effect, or effect the other way; inactive = no such curve, though single readings can be large or run the other way.

Assay: qHTS of pediatric cancer cell lines to identify multiple opportunities for drug repurposing: Confirmatory screen for Rh30 cells (AID 1347126); note: nearly all actives have a fitted effect of over 55% in size
Settings: Rh30 rhabdomyosarcoma cell viability; series mostly up to 45.9 µM; activity change, negative = cytotoxic: at the top concentration
In short: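 Cells (500-1,000/well) in growth media were settled 5 h at 37 degrees C, then given compounds for 48 h. Viability was read as CellTiter-Glo luminescence. Primary runs used MIPE at 11 points (0.78 nM-46 µM) and NPC at 8 points (0.59 nM-46 µM); follow-ups used 11 points.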
% is set by controls: 0 for no effect and ±100 for the full control effect; potency is the fitted concentration of half-maximal effect.

| Compound | activity change, negative = cytotoxic [%] | Potency |
| --- | --- | --- |
| CC(C(C)N1CC(=O)NC(=O)C1)N1CC(=O)NC(=O)C1 (stereo not drawn) | -14.2 |  |
| O=C(C=CC#Cc1cccc(NS(=O)(=O)c2ccccc2)c1)NO |  | 5.22 µM (active) |
| COc1ccc(S(=O)(=O)Nc2cccnc2Nc2ccc(O)cc2)cc1 | -3.86 |  |
| Nc1nc2c(c(=O)[nH]1)N(C=O)[C@H](CNc1ccc(C(=O)N[C@@H](CCC(=O)O)C(=O)O)cc1)CN2 | 4.37 |  |
| COc1ccc(C=Cc2cc(OC)c(OC)c(OC)c2)cc1NC(=O)[C@H](N)CO |  | 0.928 µM (active) |
| CCS(=O)(=O)Nc1ccc2[nH]c(O)c(C(=Nc3ccc(CN4CCCCC4)cc3)c3ccccc3)c2c1 |  | 1.65 µM (active) |
| CCc1cc(C(C)=NOCc2ccc(C3CCCCC3)c(C(F)(F)F)c2)ccc1CN1CC(C(=O)O)C1 | 1.58 |  |
| C=Cc1c(C)c2cc3nc(cc4[nH]c(cc5nc(cc1[nH]2)C(C)=C5CCC(=O)O)c(CCC(=O)OC)c4C)[C@@]1(C)C3=CC=C(C(=O)OC)[C@H]1C(=O)OC | -10.2 |  |
| COc1cc([C@@H]2c3cc4c(cc3[C@H](O)[C@H]3COC(=O)[C@@H]23)OCO4)cc(OC)c1OC | 11.8 |  |
| CC(C)(N)c1ccc(-c2nc3ccccc3nc2-c2ccccc2)cc1 | -12.9 |  |
| CCN(CC)CCNC(=O)c1c(C)[nH]c(C=C2C(=O)Nc3ccc(F)cc32)c1C |  | 12 µM (active) |
| CNC(=O)Nc1ccc(-c2nc(N3CC4CCC(C3)O4)c3cnn(C4CCC5(CC4)OCCO5)c3n2)cc1 |  | 0.329 µM (active) |
| FC(F)c1nc2ccccc2n1-c1nc(N2CCOCC2)nc(N2CCOCC2)n1 |  | 1.65 µM (active) |
